# Assay results published in PubChem BioAssay (NCATS).
# Results filed as inconclusive are left out. Where a call stands in place of a potency, no number is given. A number with no mark means an inactive call. The source made the active and inactive calls. Calls follow the shape of the dose curve; as a rule, active = well fitted curve in the direction sought with a large enough effect; inconclusive = small, poorly fitted or top-dose-only effect, or another doubt; inactive = no such curve, though single readings can be large; an effect the other way counts as inactive or inconclusive. Numbered stars: 1 amine (or outer) side, 2 acyl side, 3 side chain; on linkers, the order of the positions; unused ones are H or OH. Bridge positions count the residues as written; N and C are the ends. Peptide text beside a SMILES is read from it. X4 = O=C(CCC[*:2])[*:1]
# How the values were obtained:
# [1] = biological target: Cellular tumor antigen p53 (Homo sapiens) (UniProt P04637); assay: Primary qHTS for small molecule compounds that upregulate eGFP-tagged delta133p53alpha (in N-terminal) cells. (AID 2060322); conditions: NCI-H358 eGFP-delta133p53alpha fluorescence, 24 h; activation: stronger effect = higher value; also: nearly all actives have a fitted effect of over 75% in size; also: potency is read from the fitted curve at half-maximal effect; as to activation: series mostly up to about 56 µM
# Sequence of Cellular tumor antigen p53 (Homo sapiens) (P04637 whole entry, looked up): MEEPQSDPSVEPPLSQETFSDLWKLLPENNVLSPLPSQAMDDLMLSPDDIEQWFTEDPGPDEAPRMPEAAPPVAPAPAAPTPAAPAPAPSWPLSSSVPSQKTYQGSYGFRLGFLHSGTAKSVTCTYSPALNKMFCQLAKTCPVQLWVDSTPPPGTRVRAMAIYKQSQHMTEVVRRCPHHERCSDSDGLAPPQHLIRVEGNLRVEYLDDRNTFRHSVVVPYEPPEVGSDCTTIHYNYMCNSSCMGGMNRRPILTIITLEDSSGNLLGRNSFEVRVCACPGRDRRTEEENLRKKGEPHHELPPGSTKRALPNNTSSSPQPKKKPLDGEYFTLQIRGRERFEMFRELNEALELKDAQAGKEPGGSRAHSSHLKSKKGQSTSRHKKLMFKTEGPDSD
# In short: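 NCI-H358 cells pre-induced 24 h with 10 ng/ml doxycycline to express N-terminal eGFP-delta133p53alpha, then dosed 24 h at 37C without doxycycline; fixed, Hoechst-stained, GFP intensity by laser scanning cytometry, normalized to DMSO (0%) and 57.5 uM 5-azacytidine (100%).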
# [2] = biological target: Aldehyde dehydrogenase, mitochondrial (Homo sapiens) (UniProt P05091); assay: qHTS for Inhibitors of the Aldehyde Dehydrogenase Family (ALDH2) Primary screen (AID 2061308); also: nearly all actives have a fitted effect of over 55% in size
# [3] = biological target: Retinaldehyde dehydrogenase 3 (Homo sapiens) (UniProt P47895); assay: qHTS for Inhibitors of the Aldehyde Dehydrogenase Family (ALDH1A3) Primary screen (AID 2061315)
SMILES,activation [1] [%],Potency [2],Potency [3],"activity change, negative = inhibition [2]","activity change, negative = inhibition [3]",Potency [1]
C=C[C@@H]1[C@H](O[C@@H]2O[C@H](CO)[C@@H](O)[C@H](O)[C@H]2O)OC=C(C(=O)O)[C@H]1CCOC(=O)/C=C/c1ccc(O)c(O)c1,-7.63,inactive,inactive,,,
CNCCN1CCC(c2cc(CN(C)C(=O)c3cccc(Oc4ccccc4)c3)ccn2)CC1,-4.33,inactive,inactive,,,
OC[C@H]1O[C@@H](OCCc2ccc(O)cc2)[C@H](O[C@@H]2OC[C@](O)(CO)[C@H]2O)[C@@H](O)[C@@H]1O,1.79,inactive,inactive,,,
C[C@@H]1CCC2C(C)(C)[C@H](O)[C@H](O)C[C@]2(C)[C@@]12Cc1c(O)cc3c(c1O2)CN(CCCC(=O)O)C3=O (some centres undefined),-3.05,inactive,inactive,,,
COC(=O)c1ccccc1O[C@@H]1O[C@H](CO)[C@@H](O)[C@H](O)[C@H]1O[C@@H]1O[C@@H](C)[C@H](O)[C@@H](O)[C@H]1O,-10.7,inactive,inactive,,,
C[C@@H]1O[C@@H](O[C@H]2[C@H](O[C@H]3[C@H](O[C@H]4CC[C@@]5(C)C(CC[C@]6(C)C5CC=C5[C@@H]7CC(C)(C)C[C@@H](O)[C@]7(C)CC[C@]56C)[C@@]4(C)CO)O[C@H](C(=O)O)[C@@H](O)[C@@H]3O)O[C@H](CO)[C@H](O)[C@@H]2O)[C@H](O)[C@H](O)[C@H]1O (some centres undefined),-9.92,inactive,inactive,,,
COC(=O)C1=CO[C@@H](O[C@@H]2O[C@H](CO)[C@@H](O)[C@H](O)[C@H]2O)[C@@H]2[C@@H](C)[C@@H](O)C(O)[C@H]12 (some centres undefined),14.5,inactive,inactive,,,
CC1OC(O[C@@H]2[C@@H](O)[C@H](OC(=O)[C@]34CCC(C)(C)C[C@H]3C3=CCC5[C@@]6(C)CC[C@H](O[C@@H]7O[C@H](C(=O)O)[C@@H](O)[C@H](O[C@@H]8OC[C@@H](O)[C@H](O)[C@H]8O)[C@H]7O[C@@H]7O[C@H](CO)[C@H](O)[C@H](O)[C@H]7O)[C@@](C)(C=O)C6CC[C@@]5(C)[C@]3(C)C[C@H]4O)O[C@H](C)[C@@H]2OC2OC(C)C(OC3OCC(O)C(O)C3O)C(O)C2O)C(O)C(O)C1O (some centres undefined),-3.57,,,9.81% [at 11.2 µM],5.21% [at 11.2 µM],
CCOC(=O)c1cnn(-c2ccccc2)c1NC(=O)c1cc2nc(-c3ccco3)cc(C(F)(F)Cl)n2n1,0.955,inactive,inactive,,,
CC(C)c1ccc(CC(=O)N2CCC[C@@H](c3cccc(OC(C)(C)C(=O)O)c3)C2)cc1,7,inactive,inactive,,,
CC(C)CCNC(=O)[C@H](CC(C)C)NC(=O)[C@H]1O[C@@H]1C(=O)O,-9,inactive,inactive,,,
CC(CCC1(O)OC2CC3C4CC=C5CC(O[C@@H]6O[C@H](CO)[C@@H](O[C@@H]7O[C@@H](C)[C@H](O)[C@@H](O)[C@H]7O)[C@H](O)[C@H]6O[C@@H]6O[C@@H](C)[C@H](O)[C@@H](O)[C@H]6O)CCC5(C)C4CCC3(C)C2C1C)CO[C@@H]1O[C@H](CO)[C@@H](O)[C@H](O)[C@H]1O (some centres undefined),8.04,inactive,inactive,,,
C=C(C(=O)O)[C@@H]1CC=C2CCC[C@H](C)[C@@]2(C)C1,-21.4,inactive,inactive,,,
CCCCn1c(-c2ccccc2)nc(-c2ccccc2)c1CN(Cc1ccc2c(c1)OCO2)Cc1ccc2c(c1)OCO2,-10,inactive,inactive,,,
CC(C)=CCC/C(C)=C/CO[C@@H]1O[C@H](CO)[C@@H](O)[C@H](O)[C@H]1O,-4.46,inactive,inactive,,,
C=C(C)C(=O)OC1CC2(C)OC(=CC2=O)C(=C)CC2OC(=O)C(=C)C12 (centres undefined),,inactive,inactive,,,4.67 µM (active)
CC(=O)OC1[C@H]2[C@@H](C[C@@H](C)[C@@H]3C=CC(=O)[C@@]13C)OC(=O)[C@@H]2C (some centres undefined),,inactive,inactive,,,21.3 µM (active)
CC(=O)OC(CSC1CCC(=O)OC(C)CCC(=O)C1)C(=O)O (centres undefined),-6.87,inactive,inactive,,,
C[C@@H]1O[C@@H](O[C@H]2[C@H](O[C@H]3CC[C@@]4(C)C(CC[C@]5(C)C4C=C[C@]46OC[C@@]7(CCC(C)(C)C[C@H]74)[C@@H](O[C@@H]4O[C@@H](C)[C@H](O)[C@@H](O)[C@H]4O)C[C@]65C)[C@]3(C)CO)O[C@H](CO)[C@@H](O)[C@@H]2O[C@@H]2O[C@H](CO)[C@@H](O)[C@H](O)[C@H]2O)[C@H](O)[C@H](O)[C@H]1O (some centres undefined),0,inactive,inactive,,,
C/C=C/C=C/C(=O)O[C@@H]1C=C2COC(=O)[C@]2(O)[C@@]2(C)CCCC(C)(C)[C@H]12,-3.82,inactive,inactive,,,
CCC(C)C1NC(=O)C2C(C)CCN2C(=O)C(CC(O)CO)OC(=O)CCNC(=O)C(C)N(C)C(=O)C(C(C)C)N(C)C1=O (centres undefined),-6.11,inactive,inactive,,,
Nc1ncnc2c1ncn2[C@H]1O[C@@H](C(=O)N2CCN(CC(=O)Nc3cccc4c3CNC4=O)CC2)[C@H](O)[C@@H]1O,-24.3,inactive,inactive,,,

SMILES,activation [1] [%],Potency [2],Potency [3],"activity change, negative = inhibition [2]","activity change, negative = inhibition [3]",Potency [1]
Cc1ccc2c(c1)c1c(n2CCc2ccc(C)nc2)CCN(C)C1,14.3,inactive,inactive,,,
CC1=CC(=O)CC(C)(C)[C@@]1(O)/C=C/C(C)O[C@@H]1O[C@H](CO)[C@@H](O)[C@H](O)[C@H]1O (some centres undefined),15.3,inactive,inactive,,,
C[C@@H]1CC2OC(=O)C3=C2C(CCC3O)[C@@]12C[C@@H](c1ccoc1)OC2=O (some centres undefined),-8.4,inactive,inactive,,,
CC(CCO)CCC1C2(C)CCCC(C)(C)C2CC[C@@]1(C)O (some centres undefined),18.3,inactive,inactive,,,
C=CC(C)(O)CC/C=C(\C)C(=O)OC1CC2(C(=O)O)CCC3(C)C(=CCC4C5(C)CCC(OC6OC(COC7OCC(O)C(O)C7O)C(O)C(OC7OCC(O)C(O)C7O)C6OC6OC(CO)C(O)C(O)C6OC6OCC(O)C(O)C6O)C(C)(C)C5CCC43C)C2CC1(C)C (centres undefined),-7.14,,,3.26% [at 11.2 µM],-4.78% [at 11.2 µM],
CC1=CC(=O)CC(C)(C)C1/C=C/C(C)OC1OC(COC2OCC(O)C(O)C2O)C(O)C(O)C1O (centres undefined),8.93,inactive,inactive,,,
CC(C)(O)C(O)C(=O)OCc1ccc(O[C@@H]2O[C@H](CO)[C@@H](O)[C@H](O)[C@H]2O)cc1 (some centres undefined),8.4,inactive,inactive,,,
CN[C@H](CC(C)C)C(=O)N[C@H]1C(=O)N[C@@H](CC(N)=O)C(=O)N[C@H]2C(=O)N[C@H]3C(=O)N[C@H](C(=O)N[C@H](C(=O)O)c4cc(O)cc(O)c4-c4cc3ccc4O)[C@H](O[C@H]3C[C@](C)(N)[C@@H](O)[C@H](C)O3)c3ccc(c(Cl)c3)Oc3cc2cc(c3O[C@@H]2O[C@H](CO)[C@@H](O)[C@H](O)[C@H]2O[C@H]2C[C@](C)(NCc3ccc(-c4ccc(Cl)cc4)cc3)[C@@H](O)[C@H](C)O2)Oc2ccc(cc2Cl)[C@H]1O,27,inactive,inactive,,,
CC(=O)O[C@@H]1CC2C(/C=C(\C)C(=O)[C@@]3(O)C[C@@H](C)[C@H](OC(=O)c4ccccc4)C3/C=C/1C)C2(C)C (some centres undefined),-10.7,inactive,inactive,,,
CN(C)C/C=C/C(=O)Nc1cc2c(Nc3ccc(F)c(Cl)c3)ncnc2cc1OC1CCOC1 (centres undefined),,inactive,inactive,,,7.57 µM (active)
CC[C@H](C)[C@@H]1NC(=O)[C@H](Cc2ccc(OC)cc2)NC(=O)CCCSC[C@@H](C(=O)N2CCC[C@H]2C(=O)N[C@@H](CC(C)C)C(=O)NCC(N)=O)NC(=O)[C@H](CC(N)=O)NC(=O)[C@H](CCC(N)=O)NC1=O (Y(Me)IQNCPLG-NH2; linker N-5 via X4),-10.3,inactive,inactive,,,
CCOC(=O)Cn1cccc1-c1nc(-c2ccc(OC)cc2)c(-c2ccc(OC)cc2)s1,27.6,inactive,inactive,,,
O=C(OCC1=CC(Cl)C(O)C(OC(=O)c2ccccc2)C1O)c1ccccc1 (centres undefined),-22.9,inactive,inactive,,,
O=C(NCc1ccc(OC(F)(F)F)cc1)C1c2c(F)cccc2C(=O)N1CCc1ccccn1 (centres undefined),11.6,inactive,inactive,,,
O=C(Cn1c2ccccc2c2nc3n(c(=O)c21)CCS3)N1CCCC1,5.67,inactive,inactive,,,
COc1cc(C)c(C(=O)O[C@H]2[C@@H](O)[C@H](n3ccc(=O)[nH]c3=O)O[C@@H]2CO)c(OC)c1,-3.05,inactive,inactive,,,
CC(=O)O[C@@H]1C[C@H](O)[C@@]23CO[C@H](O)[C@]1(C)C2C[C@@H](O)[C@]1(C)C3C(=O)[C@H](OC(C)=O)[C@@]2(C)[C@H](c3ccoc3)C[C@H]3O[C@]321 (some centres undefined),-1.79,inactive,inactive,,,
CCc1cc(CC[C@]2(C3CCCC3)CC(O)=C(Cc3nc4nc(C)cc(C)n4n3)C(=O)O2)cc(CC)n1,-29.5,inactive,inactive,,,
COC(=O)C1C(c2ccc(O)cc2)C(C(=O)OC)C1c1ccc(O)cc1 (centres undefined),-16.1,inactive,inactive,,,
CC(C)(C)NCc1cc(Nc2ccnc3cc(Cl)ccc23)c2c(c1O)CCCC2,-11,,,-0.555% [at 0.464 µM],-4.88% [at 0.464 µM],
CC(=O)O[C@H]1[C@H](Oc2ccccc2COC(=O)C2(O)C=CCCC2=O)O[C@H](CO)[C@@H](O)[C@@H]1O (some centres undefined),-9.92,inactive,inactive,,,
